# According to the supplement of paper PMC11417369:
# The full ranking holds about 25,000 sequences; the median of “ln(normalized median fluorescence intensity)” is about 6.7, and the highest 2% start at about 10. The entries come from a sample that favours the highest values as a whole.
# Tested on: PfHDP1 homeodomain (GST-tagged)
# Assay: gcPBM binding intensity (ln(normalized median fluorescence intensity)); higher = stronger DNA binding
# Procedure, shortened: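 Probes on an Agilent 4 × 180k array were primer-extended, double-stranded and 36 bp long, taken from intergenic genomic regions, with negative controls added. GST-tagged P. falciparum DNA-binding domains from E. coli, about 25 μg on average, were applied to the array for 1 h in 1× PBS containing 1% milk, 0.2 mg/ml BSA, 0.5% salmon testes DNA and 0.03% Triton X-100. Binding intensity, obtained after Alexa488 anti-GST antibody detection and a 488 nm scan, is the highest Masliner-normalised natural-log median intensity across replicate spots of either probe orientation.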
row,Sequence,gcPBM binding intensity (ln)
1,AATTATAAATCTTGCACACAAAAAAAATAATAAAAA [CACACA_site2434],8.67
2,TATTCTAGTCTGCTTACACACATATTTATATTTATA [CACACA_site7432],7.53
3,AATATAATATATTGCACACAAAAAGTGAATTATTCT [CACACA_site1684],10.7
4,AATAATAAAAAATATACACACATATATAAATAAATA [CACACA_site6164],6.35
5,ATTTATATTTAATATACACACATTATTTTTTTATAT [CACACA_site574],6.86
6,TTTTAATTATATTATGCACACACAATTGGAAAAAAA [CACACA_site8598],10.2
7,AGCTCTTGTCATTTTGCACACACACCGGTATAGGTT [CACACA_site5654],10.4
8,TTATGATAACTTTGCACACACTTAGGAAAAGTTATG [CACACA_site6836],10.6
9,TTACACATGAGAAAATGTACATATAATAAAATATGT [XGTACX_site904],6.52
10,TTTTTTTATATTTTTAGTACACATTGGTATATATAT [XGTACX_site4114],6.77
11,ATATATAAACTGAAGGGTACAATGAAAAAAGAACTT [XGTACX_site7219],6.81
12,TATTTATAGATATATACACACATATACATATTGTTT [CACACA_site7611],6.63
13,TACATATAAACAATAACACACACCTAGGTACATGGA [CACACA_site8178],6.49
14,ATAACAAAAATCCTTGTGCACTATTTTAATAGAGTC,10.5
15,ATAAAATATATATGCACACACATATATATTTCATAC [CACACA_site3547],10.2
16,AAGTTGAAATAATGTGCACACATTTTTTTTTTTTTT [CACACA_site3368],9.16
17,TATACATATATAAATGCATGTTGATATTAATAGTTA [TGCATGCA_site639],6.53
18,CTCATAGTTGGGTGCACACAAAAAATTAAAAAAATA [CACACA_site3032],10.3
19,TACAGATATTATTGCACACATATAAAATACCCCCAA [CACACA_site6014],10.4
20,TATATATATTTATGCACACAAAATATATTATATAAT [CACACA_site5955],10.4
21,TTTTTACGTAAACAAAATAATTATATAATATTATTT [CACACA_negctrl_site1769],6.34
22,AAAAAATAATAAATCACACATATTATATATATATAT [CACACA_site5838],8.94
23,GGAACTTATTTTTATACACACATATGTGCATATTAT [CACACA_site629],10.8

row,Sequence,gcPBM binding intensity (ln)
1,AAATTCATAAAAATATTTTATAATTATATATAGAAT [TGCATGCA_negctrl_site343],6.34
2,TTGCAAATATATGGTTGTACTCAAAAAAAAAAAAAA [XGTACX_site6975],6.47
3,TTTTTTAAAGTTTAAAGTACATATAAAAATATATAA [XGTACX_site5267],5.94
4,ATATTATTTTATGCTACACACATTTTCTCTTATAAA [CACACA_site943],7.25
5,ATAAATACATATGTGTGTACACATTATATATATATA [XGTACX_site1486],9.17
6,GGTATAATAATATATAGTACACACAAAAATGGAAGT [XGTACX_site7058],7.5
7,CATTTTGTTTTAAAGTGTACATTATGTAATATAAAA [XGTACX_site647],6.54
8,TAACCTAAAATAACTACACACACATAAAAAAAAAAA [CACACA_site8807],6.58
9,ATTTTCTTTTCCATAGTGCAATATAATTATCCATCA [GTGCAC_site9547],10.9
10,TATGTTATATAATATTGTACACAAAATGGTTTCTAT [XGTACX_site7686],6.73
11,TTATGGAAAAATATAACACACAATGATTTTTTATAA [CACACA_site1831],6.33
12,AATAGCTAGCTGTGCACACAAACATATTTTCCAAAT [CACACA_site880],10.3
13,TATATTATTCATTAAGCACACATTATTTTTATAATA [CACACA_site6056],6.36
14,TAGTATTATTATTATGCACACAAAAATATTTATACA [CACACA_site9219],10.4
15,TGTAGAAATGGGTGCACACACATATAAAATCTATAT [CACACA_site7224],10.4
16,AAGAAAAGCATAGATGCACACATATATATATATATA [CACACA_site8675],9.35
17,TCTTTTTTAATATAATATATTTTTATTAAGTAAATC [TGCATGCA_negctrl_site408],6.2
18,TTTTGTTATAAATAATGTACATATTTATTTAAAATT [XGTACX_site6610],6.25
19,TTTTTTATTTTATTTTTTTCTGCTTATCCACATTAG [XGTACX_negctrl_site108],6.48
20,ATATGTACGCAAGGTGCACACTGGTGCATTAAAAAA [CACACA_site1801],11.5
21,TAAAATAAATTGTGCACACATATTTATAAATATGAA [CACACA_site2331],10.7
22,TTTATTTTAACTTGTTCACACATTTGAATAAATAAA [CACACA_site5064],6.3
23,TACTTTTTAGGAAAGTGTACAAGCATATAAGGAATA [XGTACX_site2834],6.83

row,Sequence,gcPBM binding intensity (ln)
1,TTAACATCAAAATATGCACACAAACAATTAGCGGTA [CACACA_site8801],9.76
2,ACATTGCACCCGTGCACACATAGAAAAATAATTCTT [CACACA_site409],10.3
3,CACAAAATAAATTAAACACACAACATCATATATGTA [CACACA_site846],6.57
4,ACATATTATTCAAGTGCACACTTTATATTTATGATT [CACACA_site3295],8.81
5,ATTTTATTTTTTAATAGTACTCATTTTTTATGTGAA [XGTACX_site5494],6.48
6,CATTATGTCATAAATGCACACATATATATATACATA [CACACA_site8454],9.98
7,ATATATATTATGTGTGTGCACTTTTGTTATTATTAT,9.03
8,TATATATAAGCGTGTACACATTCTGAGTGTTGTATA [CACACA_site4502],7.02
9,ATTATATTTATGTTGGTGCATTATACATGAAATTTA,10.5
10,GTGTTTGAAAATAAAGCATGCAAATATATTTGAAAT [TGCATGCA_site386],7.23
11,AATATAATATAATGCACACATAAAACAAAAAAAAAA [CACACA_site3012],10.2
12,TATTCATATTTAAAGGTGCAATATTTATTTTGTACA,9.16
13,TTTTTTTTTATTATCATGCACACATTTTTTTTTTTT [CACACA_site2254],9.1
14,TATAATATAATATATGCACACAAATATGTATATATG [CACACA_site8664],9.95
15,AACACTTTAATTTATGCACACATATGGAACAACAGC [CACACA_site8241],10.2
16,TTATTTTAAATTAACACATGCATAATATATGTATAT [TGCATGCA_site597],6.31
17,TCCAATTGTTCTAGTGTGCACATAAATAAATCTCAT,11
18,TATTTGAAAGCCAATTGTACTTTAGTTTTTGAAACA [XGTACX_site5542],5.98
19,AAAAACTTAATATTCACACATATATATATATATATA [CACACA_site5240],9.48
20,TAGGTCATATTTTTTGCACACAAAAAAAAATATAAA [CACACA_site3380],9.79
21,ATCTAAAAATTTTACGCACACAAGTAAAAAAAAAAA [CACACA_site2485],7.14
22,AAAAATAGAGCAGCTCTCATATTTTTATGTGCAATA [CACACA_negctrl_site837],10.6
23,TATATAATATATTAATGTACTTAAAATATATTCTAT [XGTACX_site1235],6.16

row,Sequence,gcPBM binding intensity (ln)
1,TGTAATCAAAAAAATAGTACATAAATTGTGTATACT [XGTACX_site5908],6.57
2,ATACATCAAGGACACACACACACACCCACACCCACA [CACACA_site8013],6.71
3,AATTGTTAATGGTACGAACACACATATAAAGATGCA [CACACA_site2043],6.76
4,ATATATATATTTAAGGTGCGATTTTGTTATATTTAA,7.89
5,ATTTATATTAAAAGTGTGCACTTTTTTTTTTTTTTT,8.1
6,TTTATATTTTATAAATTATTCATAAATATATTTGTA [TGCATGCA_negctrl_site175],6.34
7,GTTTACATCATTCTGGTGCAAAAAAAAAAAAAAATA,10.5
8,ATAGAAGGCAACTTGGTGCACAAAAAAAAAAATAAT,10.5
9,AAACGTGCGTATATGTGTACGCATATATATATATAT [XGTACX_site5252],9.26
10,ATGAAAATTTATATTGCACACATAGGGAATAAAAAA [CACACA_site8667],10.4
11,AAGTTTTCTTAAAGATGTACTTTTTAAAAATAAAAT [XGTACX_site3063],6.15
12,GCACTAAAAAAATAAACACACAGATTTATATAATAT [CACACA_site1381],6.5
13,AAAATTTAATATAATGCACACATAAAAAAAAAAAAT [CACACA_site8425],10.4
14,GCGTGTGTACAATGAGTGCATATCTAAAGGGAAGAT,9.43
15,TATATGTATAGAAAATGTACATATAAATATATATAT [XGTACX_site3420],7.94
16,TATATATATATCAAGTGTACTTGTGTTTGTAATATT [XGTACX_site8854],8.6
17,ATACTAAATGAACACACACACATATAGATTTATAAC [CACACA_site6200],6.87
18,ACATATGAAAAATATGCATGCAAATATTATTTAACA [TGCATGCA_site802],7.03
19,TGCATATTACTTTTTCACATAAAAATGATCCGATTA [GTGCAC_negctrl_site526],6.49
20,AAAAAATTAGATTATGCACACACACTAATAAATAAT [CACACA_site8604],9.67
21,ATTACACATATAGTAGTGCAATAACTCCAAAAAAAA,9.55
22,ATGCAAATAATATAAAGTACACAACATCGCCCAAAG [XGTACX_site1825],7
